Values without a mark were called inactive. The source made the active and inactive calls.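 The calls were made as follows: active = normalized viability below 100% at a tested concentration; inactive = the rest.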

For orientation: viability means a read-out of living cells in per cent, often relative to untreated cells.

The first assay is described as follows: ovarian cancer cell viability with rucaparib, profiling panel, oncology-focused library, rucaparib conditional (AID 1508598). The note with it: patient-derived ovarian cancer cells, CellTiter-Glo viability, 144 h; at 0.00488 µM; OCI-C5x cells; without rucaparib; hits give low values. In general terms: Cellular ATP, detected with luciferase, serves as a proxy for viable cell number.
For the molecule `CC1(C)CNc2cc(NC(=O)c3cccnc3NCc3ccncc3)ccc21`, the viability is 122%.

Regarding `O=C(Nc1ccccc1-c1cn2c(CN3CCNCC3)csc2n1)c1cnc2ccccc2n1`, the viability is 110%.

With `Cc1cnc(NC(=O)Nc2cc(Br)c(C)cc2OC[C@@H]2CNCCO2)cn1`, the viability is 121%.

On to `N#Cc1c(NC(=O)c2cccc3ccccc23)sc2c1CCCC2`, for which the viability is 109%.

Consider `COc1ccc(-c2ccc3c(N4CCOC[C@@H]4C)nc(N4CCOC[C@@H]4C)nc3n2)cc1CO`, for which the viability is 119%.

`Nc1nc(Nc2ccc(S(N)(=O)=O)cc2)nn1C(=O)c1c(F)cccc1F`: the viability is 93.3% (active).

For the molecule `Cc1ccc(F)c(NC(=O)Nc2ccc(-c3cccc4[nH]nc(N)c34)cc2)c1`, the viability is 112%.

As for `COc1ccc(-c2ccc3c(N4CCOCC4)nc(N4C[C@@H](C)O[C@@H](C)C4)nc3n2)cc1CO`, the viability was 120%.

In the case of `N#CCNC(=O)c1ccc(-c2ccnc(Nc3ccc(N4CCOCC4)cc3)n2)cc1`, the viability is 117%.

On to `COC(=O)c1ccc2c(C(=Nc3ccc(N(C)C(=O)CN4CCN(C)CC4)cc3)c3ccccc3)c(O)[nH]c2c1`, for which the viability was 118%.

For `COc1cc2nccc(Oc3ccc(NC(=O)Nc4cc(C)on4)c(Cl)c3)c2cc1OC`, the viability is 106%.

The same assay, now with this note: patient-derived ovarian cancer cells, CellTiter-Glo viability, 144 h; at 0.00488 µM; OCI-P5x cells; with rucaparib 20 µM; hits give low values; 100% = cells with rucaparib alone.
In the case of `CC1(C)CNc2cc(NC(=O)c3cccnc3NCc3ccncc3)ccc21`, the viability was 135%.

Take `O=C(Nc1ccccc1-c1cn2c(CN3CCNCC3)csc2n1)c1cnc2ccccc2n1`: the viability was 111%.

On to `Cc1cnc(NC(=O)Nc2cc(Br)c(C)cc2OC[C@@H]2CNCCO2)cn1`, for which the viability is 114%.

Take `N#Cc1c(NC(=O)c2cccc3ccccc23)sc2c1CCCC2`: the viability is 102%.

As for `COc1ccc(-c2ccc3c(N4CCOC[C@@H]4C)nc(N4CCOC[C@@H]4C)nc3n2)cc1CO`, the viability was 90.3% (active).

With `Nc1nc(Nc2ccc(S(N)(=O)=O)cc2)nn1C(=O)c1c(F)cccc1F`, the viability was 94.7% (active).

As for `Cc1ccc(F)c(NC(=O)Nc2ccc(-c3cccc4[nH]nc(N)c34)cc2)c1`, the viability is 96.5% (active).

For `COc1ccc(-c2ccc3c(N4CCOCC4)nc(N4C[C@@H](C)O[C@@H](C)C4)nc3n2)cc1CO`, the viability is 104%.

For the molecule `N#CCNC(=O)c1ccc(-c2ccnc(Nc3ccc(N4CCOCC4)cc3)n2)cc1`, the viability is 106%.

For `COC(=O)c1ccc2c(C(=Nc3ccc(N(C)C(=O)CN4CCN(C)CC4)cc3)c3ccccc3)c(O)[nH]c2c1`, the viability was 95.7% (active).

Regarding `COc1cc2nccc(Oc3ccc(NC(=O)Nc4cc(C)on4)c(Cl)c3)c2cc1OC`, the viability is 92.6% (active).

For the origin of these results see PubChem BioAssay.
